# Bioassay records deposited in PubChem by National Center for Advancing Translational Sciences (NCATS).
# Shown are actives, neighbours in structure and some others; about 9.5% of the full set was active somewhere.
# HPGD inh = inhibitors of human 15-hydroxyprostaglandin dehydrogenase (HPGD); P15428; purified HPGD, NADH fluorescence kinetic, PGE2 substrate; Potency, µM, hits mostly inhibitors; hit rate 4.3% among 150,000; active means well fitted inhibition curve with a large enough effect, not every such curve was filed as active; inconclusive means small, poorly fitted or top-dose-only effect, or another doubt; inactive means no such curve, though single readings can be large or run the other way
# Target sequence (P15428 whole entry, looked up): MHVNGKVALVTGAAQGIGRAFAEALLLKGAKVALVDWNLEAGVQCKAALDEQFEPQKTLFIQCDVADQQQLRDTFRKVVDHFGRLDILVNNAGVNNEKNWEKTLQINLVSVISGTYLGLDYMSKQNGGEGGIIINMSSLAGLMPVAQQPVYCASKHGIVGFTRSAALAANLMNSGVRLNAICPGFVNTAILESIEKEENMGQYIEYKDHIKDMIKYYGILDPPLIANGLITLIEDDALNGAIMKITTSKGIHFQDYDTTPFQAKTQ
#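 NADH formation kinetics: reaction with 30 uM PGE2 and 1 mM NAD+ (final), 20 nM enzyme, Tris-HCl pH 8 with Tween 20, after 15 min compound preincubation at room temperature. Fluorescence change, last versus first of five reads.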
# NPSR antag = neuropeptide S receptor (human) antagonism, cAMP; Q6W5P4; Potency, µM (doses to about 38.3 µM), usual class: inhibitors; hit rate 1% among 220,000; CHO-NPSR cells, cAMP TR-FRET, antagonist mode; further: nearly all actives have a fitted effect of over 50% in size
# Target sequence (Q6W5P4 whole entry, looked up): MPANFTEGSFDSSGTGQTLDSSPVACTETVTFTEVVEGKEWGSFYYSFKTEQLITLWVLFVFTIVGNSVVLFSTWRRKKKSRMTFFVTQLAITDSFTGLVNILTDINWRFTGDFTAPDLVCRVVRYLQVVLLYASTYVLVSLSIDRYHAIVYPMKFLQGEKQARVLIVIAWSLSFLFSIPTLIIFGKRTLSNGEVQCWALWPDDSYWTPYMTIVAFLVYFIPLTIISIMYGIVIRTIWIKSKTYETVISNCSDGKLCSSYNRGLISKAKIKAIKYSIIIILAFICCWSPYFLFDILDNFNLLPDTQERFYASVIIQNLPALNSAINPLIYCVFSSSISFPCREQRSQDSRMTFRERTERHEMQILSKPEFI
# Tau fluor counter = counter-screen for tau fibril formation inhibitors. AID 1463. hit rate 0.93% among 280,000. tau K18 P301L Alexa594 fluorescence, heparin fibrillization. Potency, µM (top dose mostly 57.7 µM); further: nearly all actives have a fitted effect of over 55% in size
#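 Human tau K18 P301L (15 uM unlabeled, 0.24 uM Alexa 594-labeled) in 100 mM sodium acetate pH 7 with 20 uM heparin, 6 hr at 37 C. ThT 30 uM added, 1 hr ambient; Alexa 594 FP and total fluorescence read at 555/632 nm.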
# Tau fibril FP = blocks human tau fibril formation measured by polarization | P10636 | K18 P301L tau heparin fibrillization, Alexa594 FP, 6 h | Potency, µM (top dose mostly 57.7 µM), actives largely listed as inhibitors | hit rate 0.39% among 280,000; further: nearly all actives have a fitted effect of over 55% in size
#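 FP of Alexa 594-tau after heparin (20 uM) induction. Substrate: human K18 P301L, 15 uM unlabeled, 0.24 uM labeled. Buffer 100 mM sodium acetate pH 7. 6 hr, 37 C.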
# Tau fibril ThT = tau fibrillization inhibition (ThT binding); P10636; recombinant tau K18 P301L, heparin-induced fibrillization, ThT fluorescence; Potency, µM (highest dose often 57.4 µM), hits mostly inhibitors; hit rate 2.1% among 270,000; further: nearly all actives have a fitted effect of over 55% in size
#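 Using a mix of unlabeled (15 uM) and Alexa 594-labeled (0.24 uM) tau K18 P301L, heparin-triggered fibrillization over 6 hr at 37 C was scored by ThT fluorescence.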
# ALDH1A1 block = blocks purified human ALDH1A1 activity | P00352 | Potency, µM (highest dose often 75.3 µM), hits mostly inhibitors | hit rate 7.3% among 220,000 | AID 1030 | Purified ALDH1A1, NADH fluorescence, propionaldehyde substrate; active means well fitted inhibition curve with a large enough effect, not every such curve was filed as active; inconclusive means small, poorly fitted or top-dose-only effect, or another doubt; inactive means no such curve, though single readings can be large or run the other way
# Numbers stand for hits; . = inactive; ? = inconclusive; / = no result given; [ ] = another dose, or the depositor's remark. Unless noted, the call rests on the fitted dose curve; in most records, active means well fitted curve in the direction sought with a large enough effect; inconclusive means small, poorly fitted or top-dose-only effect, or another doubt; inactive means no such curve, though single readings can be large; an effect the other way counts as inactive or inconclusive.
SMILES,HPGD inh,NPSR antag,Tau fluor counter,Tau fibril FP,Tau fibril ThT,ALDH1A1 block
Cc1ccc(Cl)cc1-n1ncc2c(NCCC3=CCCCC3)ncnc21,/,/,.,.,.,/
CCCn1nnnc1SCC(=O)Nc1sc(C)c(C)c1C#N,/,.,?,.,?,/
COc1ccc(NC(=O)Cn2c(=O)n(CCC(=O)NCCc3ccc(OC)c(OC)c3)c(=O)c3ccccc32)cc1Cl,/,/,.,.,.,/
Cc1cccc(NC(=O)c2ccccc2NC(=O)C2CCCCC2)c1C,2.51µM,?,.,.,?,?
CCOC(=O)C1=C(CBr)NC(=O)NC1C (stereo not given),/,.,.,.,.,14.1µM
N#CCCCSC1=C(C#N)C(c2ccccc2Cl)CC(=O)N1 (stereo not given),.,?,.,.,.,?
COC(=O)c1ccccc1NC(=O)Cc1nc(-c2ccccc2)sc1-c1ccc(C)cc1,.,.,.,.,.,10µM
COc1ccc(Cn2nnnc2C(c2ccccc2)N2CCN(C3CCCC3)CC2)cc1 (stereo not given),.,?,.,.,.,8.9µM
COc1ccc(S(=O)(=O)NCc2c(-c3ccccc3)noc2C)c(OC)c1,/,.,.,.,.,2.5µM
COc1ccc(Cl)cc1NC(=O)Cn1cc(S(=O)(=O)Cc2cccc(Cl)c2)c2ccccc21,/,/,.,?,.,/
COCCNC(=S)Nc1ccc2[nH]c(=O)[nH]c2c1,/,.,.,.,?,25µM
COc1ccc(C2NC(=S)NC(C)=C2C(=O)c2ccccc2)cc1OC (stereo not given),.,.,.,.,?,11.2µM
Cc1ccc(C(=O)CSC2=C(C#N)C(c3ccco3)C3=C(CCCC3=O)N2)cc1 (stereo not given),.,.,.,.,15.8µM,?
COc1cc(C2Nc3ccc4ncccc4c3C3=C2C(=O)CC(C)(C)C3)cc(OC)c1O (stereo not given),.,.,.,.,?,13µM
Cc1[nH]n(-c2ccc([N+](=O)[O-])cc2)c(=O)c1C=NCCc1ccc(S(N)(=O)=O)cc1,/,.,.,.,.,.
CCOC(=O)COc1cnc2ccccc2n1,/,.,.,.,.,?
CN(C)S(=O)(=O)c1cccc(C(=O)C2=C3SC=C(c4ccccc4)N3CC2)c1,.,.,.,.,?,2µM
CCCN(CCC)C(=O)CC(c1ccccc1)c1ccco1 (stereo not given),/,.,.,.,.,/
CCOC(=O)c1snc(-c2ccc(F)cc2)c1N,?,?,.,.,?,10µM
CCN(CC)C(=O)C1=C(C)Nc2nc3ccccc3n2C1c1ccc(Br)cc1 (stereo not given),/,/,.,.,.,/
COc1cccc(CN(C)C(=O)c2cccnc2SC)c1OC,/,.,.,.,.,.
CC1CC(C)(C)NCc2ccccc21 (stereo not given),/,.,.,.,?,0.562µM
COC(=O)c1ccc(NC(=O)CN2CCN(c3ccc(Cl)cc3)CC2)cc1,.,.,?,.,?,22.4µM
COc1ccc(C2c3c(ncn(CCCO)c3=N)Oc3ccc4ccccc4c32)cc1 (stereo not given),/,?,.,.,.,/
CCCCSc1nc2c(c(=O)[nH]c(=O)n2C)n1CCc1ccccc1,.,.,.,.,.,2.51µM
SMILES,HPGD inh,NPSR antag,Tau fluor counter,Tau fibril FP,Tau fibril ThT,ALDH1A1 block
CCOC(=O)c1sc(NC(C)=O)nc1C,?,.,.,.,.,?
O=C(NCCN1CCCCCC1)C1CCC(CNS(=O)(=O)c2cccc3cccnc23)CC1 (stereo not given),.,.,.,.,?,12.6µM
COc1cccc(/C=C2/SC(=S)N(CC(=O)Nc3nnc(C)s3)C2=O)c1,.,.,?,?,1.26µM,.
COc1ccc(N2CCN(C(c3ccccc3)c3sc4nc(C)nn4c3O)CC2)cc1 (stereo not given),/,.,.,.,.,/
NC(=S)N=Nc1c(O)n(Cc2ccccc2)c2ccccc12,.,.,.,.,.,2.5µM
COc1cc(/C=N/N(C)c2ccccc2)cc(Cl)c1O,.,.,14.1µM[quencher],?,?,.
c1cncc(-c2cc(-n3ccnc3)ncn2)c1,/,/,/,/,/,.
NC(=O)c1ccsc1NC(=O)CSc1nnc(Nc2ccccc2)s1,/,.,?,.,?,.
COc1cc2[nH]c(=O)n(Cc3ccccc3Cl)c(=O)c2cc1OC,.,.,.,?,.,?
CC(=O)N1c2nc(C(C)C)nn2C2(CCCCC2)[C@@H]2CCCC[C@@H]21,/,/,.,.,.,/
CN1CCN(C2=Cc3cc(Cl)ccc3Sc3cc(F)ccc32)CC1,.,?,.,.,.,.
Nc1ccc(N(c2ccccc2)c2ccc(N)cc2)cc1,.,.,?,.,?,8.9µM
CC(Sc1nc2ccccc2s1)C(=O)NC1CCCc2ccccc21 (stereo not given),.,.,.,.,.,13µM
CCc1ccccc1NC(=O)CC1CS(=O)(=O)CC1CC(=O)Nc1ccccc1CC (stereo not given),.,.,.,.,.,.
COc1ccc(NC(=O)CCN2C(=O)C3C4CCC(C4)C3C2=O)cc1 (stereo not given),.,.,.,.,.,12.6µM
CCN(CC(=O)Nc1ccc(N2CCOCC2)cc1)Cc1nc2ccccc2c(=O)[nH]1,.,.,.,.,.,22.4µM
CCCCC/C=N/NC(=O)c1[nH]c2ccc([N+](=O)[O-])cc2c1C,/,.,?,.,?,?
COC(=O)c1ccc(NC(=O)CN(C)Cc2cccc(F)c2)cc1,/,.,.,.,.,.
COc1ccc(S(=O)(=O)NC(CC(=O)NCc2ccco2)C(C)C)cc1 (stereo not given),.,.,.,.,.,.
O=C(Nc1ccc(Cl)cn1)c1ccc(-c2cc(Cl)ccc2Cl)o1,/,?,?,?,7.9µM,18µM
CN1CCN(C2=Cc3ccccc3Sc3cc(F)c(Cl)cc32)CC1,28µM,?,?,.,?,5.6µM
CN(C)c1ccc(CNC(=O)Cn2ccc3cc(S(=O)(=O)N4CCCCCC4)ccc32)cc1,/,/,?,.,.,/
C#CCOc1nc(OCC#C)nc(OCC#C)n1,.,.,.,.,.,.
Cc1ccccc1OCCSc1nc2ccc(NC(=O)c3cccs3)cc2s1,/,/,?,10µM,.,/
Cc1nc(N)sc1-c1csc(Nc2ccccn2)n1,.,.,14µM[quencher],?,13µM,?
O=C(N/N=C/c1ccccc1)c1[nH]c2ccc(Br)cc2c1-c1ccccc1,.,.,?,.,.,.
CC(=O)N1CCc2cc(CNS(=O)(=O)c3ccccc3C(F)(F)F)ccc21,/,/,.,.,.,/
Cn1ncc(N=Cc2ccccc2[N+](=O)[O-])c1C(N)=O,/,.,.,.,?,/
CC(=O)N1CCc2cc(C(=O)CN3CCCCC3)ccc21,16µM,.,.,.,.,22µM
Cc1ccc2onc(CC(=O)N3CCN(c4cc(Cl)ccc4C)CC3)c2c1,/,/,.,?,.,/
